VP16 counter – inhibits Gal4-VP16 luciferase reporter, ROR gamma counter-screen; Potency, µM (titrated, usually from 53.6 µM), inactives show at the highest dose activity, negative = inhibition, hits mostly inhibitors; AID 2546; 3.5% of 310,000 active; Drosophila S2 Gal4-VP16 UAS-luciferase, luminescence, 20 h;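 also: Gal4-VP16 expression switched on by copper sulfate through the metallothionein promoter; nearly all actives have a fitted effect of over 50% in size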
DT40 TDP1 no CPT – qHTS for Inhibitors of human tyrosyl-DNA phosphodiesterase 1 (TDP1): qHTS in cells in absence of CPT; DT40 Tdp1-/- hTDP1 cells, no CPT, ATP luminescence, 48 h; Potency, µM (titrated, usually from 46.2 µM), for the others: at the top dose activity change, negative = growth inhibition, usual class: inhibitors; 15% of 420,000 active; AID 686978, 2013; also: nearly all actives have a fitted effect of over 55% in size
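Readout: luminescence from CellTiter-Glo after 30 min in the dark at RT. Cells: DT40 Tdp1-/- with stable hTDP1, 400/well. Exposure: compounds alone, ≥48 hr, 37 °C.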
DT40 TDP1 CPT – DT40-hTDP1 cell growth loss with CPT | AID 686979 | chicken DT40 Tdp1-/-;hTDP1 cells + 20 nM CPT, ATP luminescence, 48 h | Potency, µM (titrated, usually from 46.2 µM), inactives show top-dose activity change, negative = growth inhibition, actives largely listed as inhibitors | 12% of 420,000 active; also: nearly all actives have a fitted effect of over 55% in size
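Chicken DT40 Tdp1-/- cells complemented with human TDP1, 400 cells/well, exposed to compounds plus 20 nM camptothecin for at least 48 h at 37 C; viability read as ATP content by CellTiter-Glo luminescence.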
TDP1 inh – blocks human tyrosyl-DNA phosphodiesterase 1; Q9NUW8; recombinant TDP1, AlphaScreen DNA substrate cleavage; Potency, µM (series often up to 130 µM), without a hit: at the highest dose activity change, negative = inhibition, most hits filed as inhibitors; 0.28% of 350,000 active; AID 485290; also: nearly all actives have a fitted effect of over 40% in size
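Steps: enzyme plus compound, 15 min RT; add biotin/phosphotyrosine-FITC oligonucleotide (15 nM final), react 5 min; add donor/acceptor beads (10 ug/ml final), 10 min; read AlphaScreen. Tdp1 at 1 nM final.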
RORg inh – blocks mouse ROR gamma transcriptional activity; Drosophila S2 Gal4-RORgamma UAS-luciferase reporter, 20 h; Potency, µM (highest dose often 53.6 µM), inactives show at the highest dose activity change, negative = inhibition, usual class: inhibitors; 5.4% of 310,000 active; AID 2551; also: nearly all actives have a fitted effect of over 60% in size
Target sequence (P51450 whole entry, looked up, the tested form may be a part): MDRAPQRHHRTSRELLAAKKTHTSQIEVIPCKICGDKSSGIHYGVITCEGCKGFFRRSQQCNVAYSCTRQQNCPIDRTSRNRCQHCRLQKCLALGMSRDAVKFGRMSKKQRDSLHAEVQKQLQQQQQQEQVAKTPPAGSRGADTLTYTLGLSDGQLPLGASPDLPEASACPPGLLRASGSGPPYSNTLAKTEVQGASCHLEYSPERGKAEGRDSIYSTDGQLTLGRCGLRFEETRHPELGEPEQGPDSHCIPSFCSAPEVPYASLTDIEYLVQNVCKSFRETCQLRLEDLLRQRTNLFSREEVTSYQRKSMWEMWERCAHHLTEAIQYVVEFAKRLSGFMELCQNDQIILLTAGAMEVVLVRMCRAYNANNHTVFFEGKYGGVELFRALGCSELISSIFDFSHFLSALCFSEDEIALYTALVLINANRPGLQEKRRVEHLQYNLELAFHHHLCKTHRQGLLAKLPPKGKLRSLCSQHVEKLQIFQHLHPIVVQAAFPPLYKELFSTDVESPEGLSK
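A Gal4/UAS one-hybrid system in insect cells: metallothionein-promoter Gal4–ROR gamma fusion plus Photinus luciferase reporter. Copper sulfate 700 uM final, 20 hr ambient incubation, luminescent detection after 10 min with reagent.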
Active calls of the source: *; ? = inconclusive; / = not tested or not shown; [ ] = dose if it differs, or a comment. This is a sample that favours compounds with a hit; in the whole collection about 19% have one here. Calls follow the shape of the dose curve; as a rule, active = well fitted curve in the direction sought with a large enough effect; inconclusive = small, poorly fitted or top-dose-only effect, or another doubt; inactive = no such curve, though single readings can be large; an effect the other way counts as inactive or inconclusive. % is scaled to controls: 0 for no effect and ±100 for the full control effect; potency is read from the fitted curve at half-maximal effect.

SMILES	VP16 counter	DT40 TDP1 no CPT	DT40 TDP1 CPT	TDP1 inh	RORg inh
CCCNC(=O)c1ccc2c(c1)N=C(CCC)c1ccccc1S2	/	0.731µM*	1.16µM*	0.0%	/
CC(=O)N1CCC(=O)N(C(C)C)c2ccccc21	2.4%	-3.2%	2.1%	1.0%	-11.9%
CCOc1ccc(S(=O)(=O)c2c(C(=O)c3ccccc3)cnc3cc4c(cc23)OCCO4)cc1	3.2%	10.3µM*	?	5.5%	33.3%
CN(C)c1ccc(NC(=O)CC(NCc2cccnc2)C(=O)O)cc1 (stereo not given)	/	-14.6%	-16.1%	/	/
CCc1ccc2c(c1)NC(=O)C2(C)Cc1ccc(C(F)(F)F)o1 (stereo not given)	/	?	23.1µM*	/	/
COC(=O)CC1(C(=O)OC)Oc2ccc(Br)cc2C(=O)N1c1cc(Cl)c(Cl)cc1Cl (stereo not given)	-19.8%	5.8µM*	8.2µM*	0.0%	?
O=S(=O)(NCCc1ccccc1)c1ccc(N2CCCCS2(=O)=O)cc1	/	23.1µM*	18.4µM*	1.2%	/
O=S(=O)(c1ccc(F)cc1)N1CCN(c2ccccc2)CC1	4.9%	-21.6%	-8.6%	-3.9%	10.4%
CC(C)NC(=O)c1cc(C2CCCCN2S(=O)(=O)c2ccc(F)cc2F)on1 (stereo not given)	/	?	-10.4%	/	/
CCCCc1nnc(NC(=O)C2=COCCO2)s1	-10.0%	11.3%	-17.9%	3.6%	?
CC(C)C[C@H]1CNC(=S)N1CC1CCCN1C[C@H](Cc1ccc(O)cc1)N1C[C@H](Cc2ccccc2)N(CC2CCCCCC2)C1=S (stereo not given in full)	/	20.6µM*	?	/	/
COc1ccccc1OCCSc1nc(-c2ccc(C(C)(C)C)cc2)nc2cc(=O)[nH]n12	/	?	13µM*	0.0%	/
CC(Sc1oc(-c2cccs2)nc1S(=O)(=O)c1ccccc1)c1ccccc1 (stereo not given)	/	?	?	-2.9%	/
O=C(Nc1ccc(S(=O)(=O)N2CCCC2)cc1)c1ccccc1	/	23.1µM*	-28.2%	-0.3%	/
CCOc1cc(/C=C2/C(=N)N3C=CSC3=NC2=O)ccc1OCCCOc1ccccc1C	?	8.2µM*	10.3µM*	0.0%	-71.2%
CCOc1cc(S(=O)(=O)NCc2ccc(OC)cc2)c(OCC)cc1-n1cnnn1	-2.0%	2.06µM*	4.11µM*	-5.9%	14.3%
CN(C(=O)Nc1ccc(Cl)cc1Cl)[C@H]1c2cc(Br)ccc2OC[C@H]1CO	?	-17.6%	?	0.0%	2.82µM*
COc1ccc(NC(=O)Nc2nnc(N3CCCCCC3)s2)cc1	/	?	?	5.7%	/
CC(O)c1nc2ccccc2n1C1CCCCC1 (stereo not given)	-3.3%	?	?	0.0%	-22.2%
COc1cc(CN2CCC(Cc3ccccc3)CC2)c([N+](=O)[O-])cc1OC	5.7%	?	20.6µM*	/	12.5%
CC(C)C[C@H]1CN=C(N(C)C)N1CCc1cccc(F)c1	/	-28.8%	-28.3%	-0.3%	/
COc1ccc(CCNC(=O)CCCn2c(=O)c3cccn3c3ccc(F)cc32)cc1OC	/	11.6µM*	14.6µM*	2.6%	/
O=C(CNC(=O)Cc1ccccc1)NCC(=O)N1CCN(C(c2ccccc2)c2ccccc2)CC1	/	?	-16.1%	5.0%	/
CCCCc1ccc(S(=O)(=O)NC2CCS(=O)(=O)C2)cc1 (stereo not given)	?	20.6µM*	20.6µM*	5.1%	?
CC(C)Cn1c(=O)c2sccc2n2c(CCCC(=O)NCCc3ccccc3)nnc12	/	?	?	-2.6%	/
SMILES	VP16 counter	DT40 TDP1 no CPT	DT40 TDP1 CPT	TDP1 inh	RORg inh
Cc1cc([N+](=O)[O-])ccc1NC(=S)NC(=O)Cc1ccccc1	?	-26.5%	-22.7%	8.5%	22.4µM*
CN(c1ccccc1)S(=O)(=O)c1ccc(Cl)c(C(=O)Nc2nn[nH]n2)c1	3.9%	1.7%	4.4%	1.2%	6.4%
COc1ccc(N(CC(=O)N2CC=C(c3ccccc3)CC2)S(=O)(=O)c2c(C)noc2C)cc1	-4.4%	23.1µM*	?	4.9%	10.8%
O=C(C=Cc1ccc2c(c1)OCO2)c1ccccc1	/	16.4µM*	?	/	/
Cc1ccc(-c2cc(C(F)(F)F)n3ncc(-c4ccc(Cl)cc4)c3n2)cc1	/	19.9%	6.7%	/	/
C=CCC(C)(O)CCc1ccccc1 (stereo not given)	-2.6%	/	/	8.1%	-15.8%
Cc1noc(C)c1-c1ccc2ncnc(NCc3ccc(-c4ccccc4)cc3)c2c1	0.9%	/	/	10.9%	?
C=CC[C@H](CC(=O)N(CCO)Cc1ccccc1)C(=O)N[C@H](COC(=O)[C@@H](CC=C)CC(=O)OC(C)(C)C)Cc1ccccc1	/	13µM*	14.6µM*	-0.2%	/
Cc1cc(C)c2c(-n3cccc3)c(C(=O)NCC(C)c3ccccc3)sc2n1 (stereo not given)	/	20.6µM*	20.6µM*	11.4%	/
CCOc1ncccc1C(=O)OCC(=O)Nc1c(C)cccc1C	0.9%	-5.2%	-18.3%	0.0%	-11.0%
CCc1nnc(NC(=O)CSc2ncc(-c3ccccc3)[nH]2)s1	?	-11.0%	-12.0%	-6.1%	6.31µM*
CCC(C)NC(=O)C(Cc1ccccc1)NS(=O)(=O)c1ccc2c(c1)oc(=O)n2C (stereo not given)	0.4%	32.0%	-2.8%	0.3%	-13.6%
COc1cccc(-n2c(SCC(N)=O)nnc2-c2c[nH]c3ccccc23)c1	0.3%	-5.9%	5.0%	5.2%	5.9%
COc1ccccc1CNC(=O)c1ccc(OCc2c(C)noc2C)c(OC)c1	-14.9%	-20.1%	3.9%	2.0%	19.2%
CC(=O)N(c1cccc(C(F)(F)F)c1)c1nc(/C=C/C(=O)O)cs1	-20.1%	-22.2%	1.3%	0.6%	-0.9%
C[C@H]1CN=C(N(C)C)N1CCc1cccc(F)c1	/	-6.5%	2.7%	-5.9%	/
O=S1(=O)N=C(Oc2ccccc2-c2ccccc2)c2ccccc21	/	/	/	2.1%	/
CCN(CC)c1ccc(N=C2C(=O)Nc3ccccc32)cc1	-0.2%	5.8µM*	6.51µM*	/	-18.2%
CCOP(=O)(OCC)c1nc(-c2cccc([N+](=O)[O-])c2)oc1N1CCCCC1	8.2%	20.6µM*	?	0.0%	14.3%

Assay outcomes from PubChem.
